Data published in PubChem BioAssay (EPA / NIEHS).
Some structures have more than one record in an assay (separate samples or runs), and their calls can disagree. Calls of active or inactive are those of the source. The calls were made as follows: active = hit-call score of the fitted dose curve at least 0.9, where 1 is the maximum; inactive = score below 0.9.

assay: ATG_BRE_CIS: Attagene CIS-FACTORIAL HepG2 Assay for human Bone Morphogenetic Protein (BMP) Response Element (BRE) (AID 2282933); conditions: HepG2 BMP response element reporter, Attagene transcription factor profiling; actives raise or lower the signal
Method: ATG_CIS is a cell-based, multiplexed-readout assay that uses HepG2, a human liver cell line, with measurements taken at 24 hours after chemical dosing in a 24-well plate.ATG_BRE_CIS is one of 52 assay component(s) measured or calculated from the ATG_CIS assay. It is designed to make measurements of mRNA induction, a form of inducible reporter, as detected with fluorescence intensity signals by Reverse transcription polymerase chain reaction (RT-PCR) and Capillary electrophoresis technology.Data from the assay component ATG_BRE_CIS was analyzed into 1 assay endpoint. This assay endpoint, ATG_BRE_CIS, was analyzed with bidirectional fitting relative to DMSO as the negative control and baseline of activity. Using a type of inducible reporter, measures of mRNA for gain or loss-of-signal activity can be used to understand the reporter gene at the transcription factor-level as they relate to the gene SMAD1. Furthermore, this assay endpoint can be referred to as a primary readout, because this assay has produced multiple assay endpoints where this one serves a reporter gene function. To generalize the intended target to other relatable targets, this assay endpoint is annotated to the dna binding intended target family, where the subfamily is Smad protein.
Human liver HepG2 cells are transiently transfected with multiple reporter transcription units (MRTUs) in 6-well plates using FuGene 6 reagent (Roche; 3 ml FuGene/1 mg DNA). The MRTU constructs are regulated by a cis-regulating element (promoter). […] A major difference between the CIS and TRANS system is that in CIS activities of endogenous TFs are measured, whereas the TRANS assay evaluates changes in activities of exogenous, chimeric NR-Gal4 proteins. […] At the end of 24 hour incubation, total RNA was isolated using TriZol reagent (Invitrogen). The isolated RNA is then reverse-transcribed using oligo(dT) primer and Mo-MLV reverse transcriptase (Invitrogen) with DNAse I (Ambion) treatment for 30 min. The one-tenth of the produced cDNA was amplified by PCR using Taq DNA polymerase (Invitrogen) and two reporter sequence-specific primers. The PCR products were fluorescently labeled by primer extension with 6-arboxyfluorescein (6-FAM) 5'-labeled reporter sequence-specific primer (2 min at 95 C, 20 s at 68 C and 10 min at 72 C) and these products were digested with 5U of HpaI (New England Biolabs) for 2h at 37 C. The fragments were purified using Qiaquick PCR columns (Qiagen), analyzed on an ABI 3130xL genetic analyzer (Applied Biosystems) with peak positions identified by using a set of X-rhodamine (ROX)-labeled MapMarker1000 molecular weight standards (BioVentures). The raw capillary electrophoresis data was processed using Attagraph software (Attagene).

| SMILES | outcome | AC50 |
| --- | --- | --- |
| CCOP(=S)(OCC)Oc1ccc2c(C)c(Cl)c(=O)oc2c1 | inactive |  |
| FC(F)C(F)(F)OCC(Cn1cncn1)c1ccc(Cl)cc1Cl (stereo not given) |  | 58.4 µM (active) |
| O=C(O)c1cc(Oc2ccc(C(F)(F)F)cc2Cl)ccc1[N+](=O)[O-] | inactive |  |
| CON=C(C(=O)OC)c1ccccc1CON=C(C)c1cccc(C(F)(F)F)c1 |  | 25 µM (active) |
| CCC(=O)Nc1ccc(Cl)c(Cl)c1 | inactive |  |
| CCOP(=S)(OCC)SCCSCC | inactive |  |
| CCOP(=S)(OCC)Oc1cc(C)nc(C(C)C)n1 | inactive |  |
| CCCCOC(=O)[C@@H](C)Oc1ccc(Oc2ccc(C#N)cc2F)cc1 | inactive |  |
| Cc1nn(-c2cc(NS(C)(=O)=O)c(Cl)cc2Cl)c(=O)n1C(F)F | inactive |  |
| Cc1cc(C2CC2)nc(Nc2ccccc2)n1 |  | 33.5 µM (active) |
| CSc1nc(NC(C)C)nc(NC(C)C)n1 | inactive |  |
| Nc1c(Cl)cc([N+](=O)[O-])cc1Cl |  | 36.1 µM (active) |
| CCc1cccc(C)c1N(C(=O)CCl)C(C)COC (stereo not given) | inactive |  |
| CN(C)NC(=O)CCC(=O)O | inactive |  |
| CN(C)C(=O)Nc1cccc(C(F)(F)F)c1 | inactive |  |
| CCOP(=O)(NC(C)C)Oc1ccc(SC)c(C)c1 (stereo not given) | inactive |  |
| CNC(=O)ON=C(C)SC | inactive |  |
| CC(COc1ccc(Oc2ccccc2)cc1)Oc1ccccn1 (stereo not given) | inactive |  |
| COP(=O)(NC(C)=O)SC (stereo not given) | inactive |  |
| CCOC(=O)CC(SP(=O)(OC)OC)C(=O)OCC (stereo not given) | inactive |  |

| SMILES | outcome | AC50 |
| --- | --- | --- |
| CCCOc1nn(C(=O)NS(=O)(=O)c2ccccc2C(=O)OC)c(=O)n1C | inactive |  |
| O=[N+]([O-])c1cc(C(F)(F)F)c(Cl)c([N+](=O)[O-])c1Nc1ncc(C(F)(F)F)cc1Cl | inactive | 2.63 µM (active) |
| CCCCN(CC)c1c([N+](=O)[O-])cc(C(F)(F)F)cc1[N+](=O)[O-] | inactive |  |
| CC1(C(=O)Nc2ccc(O)c(Cl)c2Cl)CCCCC1 |  | 39.3 µM (active) |
| CC(C1CC1)C(O)(Cn1cncn1)c1ccc(Cl)cc1 (stereo not given) | inactive |  |
| COP(=O)(OC)SCn1c(=O)oc2cc(Cl)cnc21 | inactive |  |
| CCCSP(=O)(OCC)Oc1ccc(Br)cc1Cl (stereo not given) | inactive |  |
| C[N+]1(C)CCCCC1 | inactive |  |
| CNC(=O)Oc1cccc2c1OC(C)(C)O2 |  | 42 µM (active) |
| COP(=O)(OC)OC(Br)C(Cl)(Cl)Br (stereo not given) | inactive |  |
| CCOP(=S)(OCC)Oc1ccc([N+](=O)[O-])cc1 | inactive |  |
| CC(Oc1cccc(Cl)c1)C(=O)O (stereo not given) | inactive |  |
| CCOP(=S)(OCC)OC(Cl)C(Cl)(Cl)Cl (stereo not given) | inactive |  |
| Cc1ccn2nc(S(=O)(=O)Nc3c(F)cccc3F)nc2n1 | inactive |  |
| CCc1cccc(CC)c1N(COC)C(=O)CCl | inactive |  |
| CC(C)[C@H](C(=O)O[C@H](C#N)c1cccc(Oc2ccccc2)c1)c1ccc(Cl)cc1 | inactive |  |
| CSc1nnc(C(C)(C)C)c(=O)n1N | inactive |  |
| CCOP(=S)(Oc1cnc(C(C)(C)C)nc1)OC(C)C (stereo not given) |  | 50 µM (active) |
| CC(=NC#N)N(C)Cc1ccc(Cl)nc1 | inactive |  |
